This is an account of results in PMC4336329 (PLoS ONE, 2015).

Among all 310,000 compounds or so, about 14,000 (4.5%) showed an effect of 50% or more. The effect is printed as a negative number. This excerpt belongs to a sample that is enriched for strong results.
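Note: peak tail current of the secondary pulse compared with the same well before compound.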

This test deals with human ether-à-go-go-related gene (hERG) potassium channel (human, UniProt Q12809). As to the kind of experiment: primary screen, population patch clamp on CHO cells stably expressing hERG; higher = less effect of the substance.
human ether-à-go-go-related gene (hERG) potassium channel, sequence (Q12809 whole entry, looked up): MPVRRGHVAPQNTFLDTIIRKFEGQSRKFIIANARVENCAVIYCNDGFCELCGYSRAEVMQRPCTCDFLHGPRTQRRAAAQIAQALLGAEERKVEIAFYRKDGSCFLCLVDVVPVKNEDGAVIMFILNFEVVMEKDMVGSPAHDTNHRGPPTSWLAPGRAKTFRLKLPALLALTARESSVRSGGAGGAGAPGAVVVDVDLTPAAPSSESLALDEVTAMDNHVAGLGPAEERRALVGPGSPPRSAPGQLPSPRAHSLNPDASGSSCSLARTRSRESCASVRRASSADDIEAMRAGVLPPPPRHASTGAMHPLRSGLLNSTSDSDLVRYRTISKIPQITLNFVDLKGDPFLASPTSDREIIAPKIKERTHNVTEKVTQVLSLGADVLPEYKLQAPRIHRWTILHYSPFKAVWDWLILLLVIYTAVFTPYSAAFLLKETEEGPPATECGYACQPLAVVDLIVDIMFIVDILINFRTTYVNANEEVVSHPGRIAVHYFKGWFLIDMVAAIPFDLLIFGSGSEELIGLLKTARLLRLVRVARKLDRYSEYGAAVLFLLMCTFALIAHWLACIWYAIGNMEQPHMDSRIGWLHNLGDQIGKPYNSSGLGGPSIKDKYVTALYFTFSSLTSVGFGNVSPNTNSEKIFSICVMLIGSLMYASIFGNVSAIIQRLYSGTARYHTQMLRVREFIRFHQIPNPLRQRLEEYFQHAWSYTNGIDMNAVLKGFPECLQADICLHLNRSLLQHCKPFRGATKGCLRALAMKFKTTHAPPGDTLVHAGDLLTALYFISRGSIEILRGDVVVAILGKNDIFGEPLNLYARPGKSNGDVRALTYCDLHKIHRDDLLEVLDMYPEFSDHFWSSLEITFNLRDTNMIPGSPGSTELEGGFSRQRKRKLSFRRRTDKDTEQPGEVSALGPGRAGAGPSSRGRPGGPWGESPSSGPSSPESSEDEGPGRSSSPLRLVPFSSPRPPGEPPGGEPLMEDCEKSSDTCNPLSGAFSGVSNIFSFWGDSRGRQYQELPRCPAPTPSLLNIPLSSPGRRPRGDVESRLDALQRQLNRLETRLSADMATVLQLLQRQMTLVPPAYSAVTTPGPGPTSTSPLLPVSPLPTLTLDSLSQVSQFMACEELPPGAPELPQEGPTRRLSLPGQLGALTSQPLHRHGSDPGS
For `CCN1CCN(c2nc(NCCO)c3ccccc3n2)CC1.Cl`, the “hERG current change (%, negative = inhibition) at 10uM” value is reported as -16.7%. As to `CCOC(=O)CCNC(=O)N1CCCC(C(=O)c2cccc(OC(C)C)c2)C1` (stereo not shown), the “hERG current change (%, negative = inhibition) at 10uM” value was -10.3%. As for `CCCCN(C)CC(O)Cn1cc(/C=C/C(=O)c2cccs2)c2ccccc21` (stereo not shown), the “hERG current change (%, negative = inhibition) at 10uM” value is -33.7%. Take `Cc1ccc(C2C3=C(CCCC3=O)Nc3c2c(C)nn3-c2ccccn2)o1` (stereo not shown): the “hERG current change (%, negative = inhibition) at 10uM” value is 1.07%. `Cc1nc2c3cc(F)ccc3n(CCN3CCCCC3)c2s1.Cl`: the “hERG current change (%, negative = inhibition) at 10uM” value is -69.9%. Turning to `CC1CCN(S(=O)(=O)c2ccc([N+](=O)[O-])cc2)CC1`, the “hERG current change (%, negative = inhibition) at 10uM” value is listed as -3.23%. In the case of `CCCCn1c(N)c(N(CC(C)C)C(=O)C2CC(=O)N(CCc3ccccc3)C2)c(=O)[nH]c1=O` (stereo not shown) it was 7.09%; in that of `O=C(Nc1nc(-c2ccc3c(c2)OCO3)cs1)C1COc2ccccc2O1` (stereo not shown), 13.1%; in that of `CCN(CC)S(=O)(=O)c1ccc(NC2c3ccccc3C(=O)N2CCN2CCOCC2)cc1` (stereo not shown), -37%.

Consider `COc1cc(C)ccc1OCCCCOc1ccccc1C(C)=O`, for which the “hERG current change (%, negative = inhibition) at 10uM” value worked out at 3.3%.

In the case of `COc1cccc(NC(=S)N(CCCN2CCN(C)CC2)Cc2ccco2)c1`, the “hERG current change (%, negative = inhibition) at 10uM” value is -36.2%.

As to `O=C(NC1CC1)c1ccc(F)cc1Cl`, the “hERG current change (%, negative = inhibition) at 10uM” value came out at 21%. Next, `CN(C)CCCN(Cc1cc2cc3c(cc2[nH]c1=O)OCO3)C(=S)NCc1ccco1`: -19.2%; `CCCNC(=O)c1cc(C)no1`: 12.6%.

In the case of `Cc1ccc2oc(=O)c3cc(C(=O)NCCN4CCN(C)CC4)sc3c2c1`, the “hERG current change (%, negative = inhibition) at 10uM” value is listed as -18.2%.

`Cn1c(=O)c2c(ncn2CC(=O)N(Cc2ccccc2)c2ccccn2)n(C)c1=O`: the “hERG current change (%, negative = inhibition) at 10uM” value was -50.7%. As to `O=C(NC1CCN(C(=O)c2cccc([N+](=O)[O-])c2)CC1)c1ccccc1`, the “hERG current change (%, negative = inhibition) at 10uM” value was -32.8%. With `CCOc1ccccc1C(=O)NCCC(=O)O`, the “hERG current change (%, negative = inhibition) at 10uM” value is reported as 8.38%. With `Cc1ccc2[nH]c(=O)c(CN(CCN3CCOCC3)C(=O)Nc3ccc(F)cc3)cc2c1`, the “hERG current change (%, negative = inhibition) at 10uM” value is on record as -37%. Next, `Nc1scc[n+]1Cc1cccc2cccnc12.[Br-]`: -12.3%; `O=C(CSc1nc2ccccc2c(=O)n1Cc1ccc(F)cc1)NCc1cccs1`: -14%; `CN1CCN(C(=O)/C(=C\c2cccc([N+](=O)[O-])c2)NC(=O)c2cccs2)CC1`: -25.4%. Next, `CCN1CCN(CC(=O)N2CCCC(C(=O)c3ccc(Oc4ccccc4)cc3)C2)CC1` (stereo not shown): -52.7%; `CCN(c1ccccc1)S(=O)(=O)c1ccc(OC)c(NC(=O)Cn2cnc3c2c(=O)n(C)c(=O)n3C)c1`: -66%. With `O=C(COc1ccc(Cl)cc1)N1CCCC1`, the “hERG current change (%, negative = inhibition) at 10uM” value is listed as -7.47%. In the case of `CCCNC(=O)c1c(N)n(-c2cccc(OC)c2)c2nc3ccccc3nc12` it was -5.21%; in that of `Cc1cccc(Nc2nc(N)nc(CSC(=S)N3CCOCC3)n2)c1`, -0.689%; in that of `COc1ccccc1NS(=O)(=O)c1ccc(O)cc1`, 1.44%. Next, `CCCC(=O)NC(C)C(c1cccs1)N1CCN(c2ccccc2)CC1` (stereo not shown): -7.64%; `COc1ccc(CN2CCC(n3nccc3NC(=O)C3CCCC3)CC2)cc1`: -68.9%. Take `COCCn1c(C(C)C)nc2oc3ccccc3c(=O)c2c1=O`: the “hERG current change (%, negative = inhibition) at 10uM” value was 3.05%.

For `O=C(N1CCN(c2ccc(F)cc2)CC1)C1(c2cccs2)CCOCC1`, the “hERG current change (%, negative = inhibition) at 10uM” value is recorded as -33%. For `O=C(NC1CCC(=O)N(CCSc2ccccc2)CC1)OCc1ccccc1` (stereo not shown), the “hERG current change (%, negative = inhibition) at 10uM” value is listed as -59.2%. As to `Cc1nnc(NC(=O)c2ccccc2Br)s1`, the “hERG current change (%, negative = inhibition) at 10uM” value is on record as -1.65%. Regarding `N#CCC(=O)Nc1ccc(C(=O)OCC(=O)C23CC4CC(CC(C4)C2)C3)cc1`, the “hERG current change (%, negative = inhibition) at 10uM” value is on record as 12.7%. With `CCC(C(=O)OCCN(CC)CC)c1ccccc1.O=C(O)CC(O)(CC(=O)O)C(=O)O` (stereo not shown), the “hERG current change (%, negative = inhibition) at 10uM” value is given as 4.45%. Turning to `O=C1c2ccccc2C(=O)N1CCc1nc(-c2cccnc2)no1`, the “hERG current change (%, negative = inhibition) at 10uM” value was -12.2%. Next, `Cc1ccc(-c2csc3nnc(SCC(=O)N4CCN(Cc5ccccc5)CC4)n23)cc1`: -55.3%; `CCOC(=O)C1C(C)N=C2SCC(=O)N2C1c1cccc(Br)c1` (stereo not shown): -12.6%. For `CC(=C/c1ccc(C(C)C)cc1)/C=N/NC(=O)Cn1nnnc1N`, the “hERG current change (%, negative = inhibition) at 10uM” value is on record as 17.3%.

For `Cc1c(N2C(=O)c3ccc(Br)cc3C2=O)c(=O)n(-c2ccccc2)n1C`, the “hERG current change (%, negative = inhibition) at 10uM” value amounted to 3.45%. For the compound `COc1ccc(/C=C/C(=O)NC(=S)NNC(=O)Cc2cccs2)cc1OC`, the “hERG current change (%, negative = inhibition) at 10uM” value amounted to 17.9%.

On to `O=C(COC(=O)c1ccc(Cl)nc1)NC1CCCCCC1`, for which the “hERG current change (%, negative = inhibition) at 10uM” value is -5.25%.
